Assay outcomes deposited in PubChem BioAssay by National Center for Advancing Translational Sciences (NCATS).
Most compounds without a hit are left out; they make up all but 2.9% or so of the library.
D3 antag = blocks the human D3 dopamine receptor; 2.5% of 360,000 active; AID 652054; P35462; D3R cells, DiscoveRx beta-arrestin luminescence, antagonist mode; hits give low values; max response, negative = inhibition, %; in the data active means max response below about -50%; inconclusive means no clear call, values can overlap the other calls; further: on the % scale 0 is the no-effect control and ±100 the full control effect
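Cells plated overnight at 1500 cells/well, then exposed to library compounds with dopamine controls for 90 minutes at 37 degrees C. DiscoveRx reagent added for 30–60 minutes at room temperature; luminescence read, quantitative HTS format.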
B2AR arrestin = beta2AR (human) beta-arrestin recruitment activity; beta-arrestin recruitment to beta2AR, cell-based reporter; Potency, µM (top dose mostly 46.1 µM), for the others: at the highest dose activation, usual class: activators; 0.02% of 330,000 active; AID 492947;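 further: potency means the concentration at half of the fitted maximal effect; 0% = DMSO controls and full agonism = EC100 isoproterenol or metaproterenol; nearly all actives have a fitted effect of over 65% in size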
mIDH1 inhibitor = human IDH1 R132H inhibition. 0.093% of 390,000 active. AID 602179. O75874. Potency, µM (titrated, usually from 76.6 µM), for inactives: at the highest dose activity change, negative = inhibition, most hits filed as inhibitors. IDH1-R132H enzyme, NADPH consumption, diaphorase/resazurin fluorescence; further: potency means the concentration at half of the fitted maximal effect; on the % scale 0 is the no-effect control and ±100 the full control effect; nearly all actives have a fitted effect of over 65% in size
Target sequence (O75874 whole entry R132H, stated change not applied): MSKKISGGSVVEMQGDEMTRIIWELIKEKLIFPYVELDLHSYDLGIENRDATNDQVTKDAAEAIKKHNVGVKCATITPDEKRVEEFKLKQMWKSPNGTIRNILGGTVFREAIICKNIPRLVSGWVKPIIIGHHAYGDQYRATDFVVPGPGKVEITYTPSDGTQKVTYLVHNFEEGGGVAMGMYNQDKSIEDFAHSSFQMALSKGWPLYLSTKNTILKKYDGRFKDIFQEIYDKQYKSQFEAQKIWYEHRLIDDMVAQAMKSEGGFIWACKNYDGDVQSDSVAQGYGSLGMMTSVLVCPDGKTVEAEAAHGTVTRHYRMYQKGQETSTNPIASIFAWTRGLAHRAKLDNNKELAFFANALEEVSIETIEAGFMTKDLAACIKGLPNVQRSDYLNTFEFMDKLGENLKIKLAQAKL
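IDH1-R132H (0.5 ug/mL dispensed) in pH 7.5 Tris buffer was preincubated 30 min with compound, then given a substrate mix of 0.016 mM NADPH and 2 mM alpha-KG for 80 min at room temperature; remaining NADPH was read by diaphorase/resazurin fluorescence.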
DRD3 agonist = D3 dopamine receptor (human) agonism; D3R DiscoveRx beta-arrestin cells, luminescence, 90 min; P35462; 0.58% of 410,000 active; max activation, %; in the data active means max activation above about 30%; further: 0% is about no effect
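Cells at 1500/well, incubated overnight, then treated with pinned compounds (dopamine as control) for 90 min at 37 degrees C. DiscoveRx reagent added for 30 - 60 minutes at room temperature; luminescence read.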
Integrin act MD = integrin-mediated muscular dystrophy alleviation activation; alpha7betagal myoblasts, beta-gal FDG fluorescence, 48 h; Potency, µM (highest dose often 38.3 µM), for the others: top-dose activation, hits mostly activators; 0.064% of 350,000 active;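 further: potency means the concentration at half of the fitted maximal effect; 100% = response of the positive control SU9516; nearly all actives have a fitted effect of over 60% in size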
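alpha7betagal+/- myoblasts (passage 13, 250/well) treated 48 h at 37C with compounds at 1:260 dilution of DMSO stock. Lysed, then beta-galactosidase activity read as FDG fluorescence (ex 480/em 540) after 30 min, with pre-read for autofluorescence.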
Active calls of the source: *; ? = inconclusive; . = no result shown; ! = not active in a repeat; [ ] = remark or other dose. Unless noted, the call rests on the fitted dose curve; in most records, active means well fitted curve in the direction sought with a large enough effect; inconclusive means small, poorly fitted or top-dose-only effect, or another doubt; inactive means no such curve, though single readings can be large; an effect the other way counts as inactive or inconclusive.

SMILES	D3 antag	B2AR arrestin	mIDH1 inhibitor	DRD3 agonist	Integrin act MD
CCCC(=O)NC(c1cccs1)c1cc([N+](=O)[O-])c2cccnc2c1O (configuration not stated)	?	0%	?	-18	-7%
O=C(NC1CC1)C1=C[C@H](c2csc3ccccc23)C[C@H](OCc2ccc(CO)cc2)O1	-26	0%	-1%	4	2%
Cc1cc(C)nc(NS(=O)(=O)c2ccc(NC(=O)COc3ccc(C(C)(C)C)cc3)cc2)n1	.	.	-15%	5	.
COc1ccc(OCCN2CCN(C(=O)c3ccc(OC)cc3)CC2)cc1	0	0%	8%	92*	0%
Cc1cccc(NC(=O)Cn2nc(-c3ccco3)ccc2=O)c1C	5	0%	6%	0	9%
Cc1cccc(CN2CCN(C3CN(C4CCCCC4)S(=O)(=O)C3)CC2)c1 (configuration not stated)	-57*	.	.	-14	.
Cc1ccc(N(CC(O)CN2CCCCC2)S(=O)(=O)c2ccccc2[N+](=O)[O-])cc1 (configuration not stated)	-51*	-1%	-5%	-17	-33%
CC(C)(C)OC(=O)NCCCCCc1cn([C@@H](CO)C(=O)NCCCCCCCCCCC(=O)N2CCN(C(=O)OC(C)(C)C)CC2)nn1	129	0%	2%[38.3 µM]	58*	-42%
Cc1c(N=C2C=CC(=O)c3ccccc32)c(=O)n(-c2ccccc2)n1C	-55*	0%	14%	-11	-62%
COc1ccc(CNC(=O)CN2CCC(C(=O)c3ccc(OC)cc3)CC2)cc1	?	0%	12%	-9	-34%
COc1ccc(-n2nc3c(N4CCC(C(=O)NCc5cccc(C)c5)CC4)nnc(C)c3c2C)cc1	-59*	0%	3%	5	2%
CCOC(=O)C1CCN(Cc2cc(C(C)(C)C)c(O)c(C(C)(C)C)c2)CC1	?	0%	-1%	-12	-42%
COCCn1c(Br)nc2c1c(=O)n(C)c(=O)n2C	-28	-1%	-9%	-4	16%
COc1ccccc1Cn1c(CNS(=O)(=O)c2c(C)cc(C)cc2C)nc2cccnc21	.	.	0%	-16	.
COC(=O)CC1c2ccccc2S(=O)(=O)N1Cc1ccccc1 (configuration not stated)	2	0%	4%	3	-1%
CCCn1ccc2c(OCC(=O)Nc3ccccc3C(=O)OCC)cccc2c1=O	.	.	0%	10	.
CC(C)C[C@@H]1NC(=O)[C@H](CCCN)NC(=O)[C@H](C(C)C)NC(=O)[C@@H]2CCCN2C(=O)[C@@H](Cc2ccccc2)NC(=O)[C@H](CC(C)C)NC(=O)[C@H](CCCN)NC(=O)[C@H](C(C)C)NC(=O)[C@@H]2CCCN2C(=O)[C@@H](Cc2ccccc2)NC1=O	.	.	.	31*	.
O=c1c([N+](=O)[O-])c(NCCN2CCCCCC2)c2ccccc2n1-c1ccccc1	-98*	8%	-9%	-16	?
O=C(Cn1cc(SCc2c(F)cccc2Cl)c2ccccc21)N1CCCCCC1	.	.	9%	-12	.
CC1C/C(=C/c2ccccn2)C(=O)/C(=C/c2ccccn2)C1 (configuration not stated)	-60*	0%	6%	-22	-38%
Nc1nonc1/C(=N/O)N1CCN(CCO)CC1	-64*	0%	-2%	-13	2%
Cc1ccc(-c2nnc(SCc3ccccc3C#N)o2)cc1	.	.	4%	8	.
CCCN(C(=O)c1ccc(S(=O)(=O)N2CCCC2)cc1)C1CCS(=O)(=O)C1 (configuration not stated)	-20	0%	-10%	6	5µM*
CCOC(=O)N1CCC(NCCNC(=O)c2cccc(F)c2)CC1	-112*	0%	7%	-68	1%
O=C(/C=C/c1cccc([N+](=O)[O-])c1)c1ccc([N+](=O)[O-])o1	-137*	.	?	-63	-45%
SMILES	D3 antag	B2AR arrestin	mIDH1 inhibitor	DRD3 agonist	Integrin act MD
O=C(c1ccco1)N(CCC(c1ccccc1)c1ccco1)Cc1ccc(F)cc1 (configuration not stated)	18	-1%	0%	11	10%
CCC(CC)NC(=O)CN1CCN(S(=O)(=O)c2ccc(Br)s2)CC1	8	0%	0%	-10	-4%
CN(C#N)c1nccc(-c2cccs2)n1	3	-1%	0%	2	11µM*
COc1ccc(NC(=O)C2CCCN(S(=O)(=O)c3ccc(F)cc3)C2)cc1 (configuration not stated)	.	.	20%	-12	.
Cc1cc(C)cc(N2CCn3c2nc2c3c(=O)n(CCCc3ccccc3)c(=O)n2C)c1	.	.	-12%	1	.
Cc1cc(C)c(OCC(=O)N(Cc2ccco2)Cc2ccco2)c(C)c1	.	.	-11%	4	.
CCOC(=O)C1CCCN(Cc2cc(Br)ccc2OC)C1 (configuration not stated)	-60*	0%	-1%	-10	-12%
CCc1nnc(NC(=O)CCC(=O)N2CCN(Cc3ccc(C)cc3C)CC2)s1	2	0%	0%	-14	-9%
O=C1CN(C(=O)COC(=O)c2ccccc2Br)c2ccccc2N1	-55*	-1%	-2%	-17	6%
c1ccc2c(c1)OCC(CNCC1COc3ccccc3O1)O2 (configuration not stated)	-81*	2%	2%	-7	27%
O=[N+]([O-])c1cccc(NC(=S)NCCc2ccccc2)c1	-71*	0%	4%	-25	-26%
COc1ccc(OCC(O)CN2CCOCC2)cc1 (configuration not stated)	11	-1%	-5%	1	1%
CCn1c(CCCOc2ccc(Cl)cc2Cl)nnc1SCC(=O)Nc1cc(F)ccc1C	34	0%	0%	14	-37%
O=C(NCc1cccc(F)c1)c1cccc2c1C(=O)c1ccc(N3CCCC3)cc1S2(=O)=O	85	0%	-2%	14	-13%
Cc1ccc(S(=O)(=O)N2CCN(CC3CC4C=CC3C4)CC2)cc1 (configuration not stated)	-25	0%	-1%	-8	-19%
O=C(Oc1c(-c2ccccc2)c(=O)n2c3c(cccc13)CC2)c1ccco1	71	0%	9%	49*	-6%
Nc1c(CC(=O)O)cccc1C(=O)c1ccccc1	.	.	.	42*!	.
CCn1c(COc2ccccc2C)nnc1SCC(=O)Nc1ccc2c(c1)OCCO2	12	0%	1%	-3	17%
NC(=O)c1ccc(Nc2nc(C(N)COCc3ccccc3)cs2)cc1 (configuration not stated)	17	.	.	3	.
COC(=O)c1ccc(OCC2c3cc(OC)c(OC)cc3CCN2C(=O)c2ccc(F)cc2)cc1 (configuration not stated)	.	.	15%	-6	.
CCOc1cc(C2C(C(=O)c3ccc(C)o3)=C(O)C(=O)N2CCc2ccccc2)ccc1O (configuration not stated)	-56*	0%	-4%	0	9%
OC(COCc1cccs1)CN1CCN(c2ccccc2Cl)CC1 (configuration not stated)	-69*	0%	-4%	-18	-3%
O=C(OCC(COC(=O)c1cccnc1)(COC(=O)c1cccnc1)COC(=O)c1cccnc1)c1cccnc1	.	.	.	5	.
O=C(Nc1ccccc1Cl)C1CCN(Cc2cnn(-c3ccccc3)c2-n2cccc2)CC1	-80*	0%	7%	3	-29%
COCCOC(=O)C1=C(C)NC(=O)NC1c1cn(-c2ccccc2)nc1-c1cccs1 (configuration not stated)	8	0%	-2%	3	-17%
CCOC(=O)/C=C/[C@H]1CCc2cccc(C)c2O1	-63*	0%	3%	5	6%
